An excerpt weighted towards active compounds, which were near 2.3% of everything screened.
ELG1 repair inh = inhibitors of ELG1-dependent DNA repair in HEK293T cells; HEK293T ELG1-luciferase reporter, luminescence, 16 h; DNA damage induced by 5-fluorouridine; Potency, µM (highest dose often 46.1 µM), inactives show at the highest dose activity change, negative = inhibition, usual class: inhibitors; 330,000 compounds, 2.3% hits; further: potency means the concentration at half of the fitted maximal effect; on the % scale 0 is the no-effect control and ±100 the full control effect; nearly all actives have a fitted effect of over 55% in size
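Reporter activity after DNA damage by 5-fluorouridine is monitored. Compound-treated cells incubate 16 hr at 37 °C, then ONE-Glo is added for 30 min before luminescence reading.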
Giardia kill = Giardia lamblia killing; Giardia lamblia trophozoite viability; activity change, % at 7.66 µM, hits read low; 340,000 compounds, 0.15% hits; AID 540267; in the data active means activity change below about -80%; inconclusive means between about -30% and that limit;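 further: parasites exposed to compound for two days anaerobically before the ATP read; on the % scale 0 is the no-effect control and ±100 the full control effect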
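Luminescence from cellular ATP indicates surviving trophozoites (100 cells/well) following 48 hrs anaerobic compound treatment at 37 deg C; signal develops 15-30 min at room temperature.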
TRPV1 ag = agonists of human vanilloid receptor 1 (TRPV1). Q8NER1. TRPV1-expressing cells, Fluo-8 calcium influx, agonist mode. activation, % at 8.33 µM. 320,000 compounds, 0.19% hits. AID 540275; in the data active means activation above about 80%; inconclusive means between about 30% and that limit; further: 0% is about no effect
Target sequence (Q8NER1 whole entry, looked up): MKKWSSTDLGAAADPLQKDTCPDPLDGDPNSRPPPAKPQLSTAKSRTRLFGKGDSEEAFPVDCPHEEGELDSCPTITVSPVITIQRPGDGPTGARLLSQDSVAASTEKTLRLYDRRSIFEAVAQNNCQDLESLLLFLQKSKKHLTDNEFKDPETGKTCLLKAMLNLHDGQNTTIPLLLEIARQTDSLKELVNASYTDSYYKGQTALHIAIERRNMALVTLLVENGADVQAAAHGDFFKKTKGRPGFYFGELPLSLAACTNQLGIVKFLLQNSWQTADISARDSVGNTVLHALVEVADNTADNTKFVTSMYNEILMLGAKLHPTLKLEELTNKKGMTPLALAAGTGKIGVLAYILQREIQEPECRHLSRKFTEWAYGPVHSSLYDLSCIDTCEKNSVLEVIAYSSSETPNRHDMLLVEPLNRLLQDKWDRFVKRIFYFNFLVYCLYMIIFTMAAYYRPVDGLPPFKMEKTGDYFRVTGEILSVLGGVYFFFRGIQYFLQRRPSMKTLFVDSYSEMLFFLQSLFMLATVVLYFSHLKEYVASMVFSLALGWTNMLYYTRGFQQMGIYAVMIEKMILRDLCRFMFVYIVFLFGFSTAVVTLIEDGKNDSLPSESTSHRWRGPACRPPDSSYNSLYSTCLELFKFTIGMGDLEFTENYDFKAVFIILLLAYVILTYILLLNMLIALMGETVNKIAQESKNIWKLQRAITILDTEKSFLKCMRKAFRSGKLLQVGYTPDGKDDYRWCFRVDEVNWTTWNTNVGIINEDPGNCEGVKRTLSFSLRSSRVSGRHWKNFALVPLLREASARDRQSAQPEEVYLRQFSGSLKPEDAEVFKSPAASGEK
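TRPV1-expressing cells were cultured overnight at 35.5C and loaded with Fluo-8 calcium dye for 40 to 90 min at room temperature. After a 10 s baseline, compound was added and calcium influx was read kinetically for 3 min (ex 480/em 520 nm).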
FUS yeast rescue = rescues growth of FUS-expressing yeast; S. cerevisiae FUS-expressing, growth rescue, OD600, 24 h; AID 1347120; 390,000 compounds, 0.24% hits; Potency, µM (top dose mostly 76.6 µM), hits mostly activators;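 further: potency means the concentration at half of the fitted maximal effect; plate controls were DMSO vehicle for no effect and reference control for full effect; nearly all actives have a fitted effect of over 55% in size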
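Quantitative HTS measuring growth restoration of FUS-toxic yeast. Galactose-induced cells (OD 0.005) were exposed 24hr at 30C to compounds at several concentrations, then absorbance at 600 nm was recorded.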
TRPV1 potentiator = potentiators of human vanilloid receptor 1 (TRPV1); Q8NER1; TRPV1-expressing cells, Fluo-8 calcium influx, capsaicin EC20 potentiation; potentiation, % at 8.33 µM; 320,000 compounds, 0.02% hits; in the data active means potentiation above about 80%; inconclusive means between about 30% and that limit; further: 0% is about no effect
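Fluo-8 calcium influx in TRPV1-expressing cells, kinetic read (ex 480/em 520 nm). Compound added and read 3 min for agonist activity, followed by capsaicin at EC20 final and 2 min further read for enhancement.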
* hit, by the source's call; i = inactive; ? = inconclusive; . = no result given. Unless noted, the call rests on the fitted dose curve; in most records, active means well fitted curve in the direction sought with a large enough effect; inconclusive means small, poorly fitted or top-dose-only effect, or another doubt; inactive means no such curve, though single readings can be large; an effect the other way counts as inactive or inconclusive.

SMILES	ELG1 repair inh	Giardia kill	TRPV1 ag	FUS yeast rescue	TRPV1 potentiator
COc1ccc(C(=O)N(Cc2ccco2)Cc2cc3cc(C)ccc3[nH]c2=O)cc1OC	.	-5	.	i	.
CCn1c(C(=O)N2CCC(C(=O)N3CCN(c4ccccn4)CC3)CC2)cc2sccc21	13µM*	16	4	i	?
C[C@H](CO)N1C[C@H](C)[C@@H](CN(C)S(C)(=O)=O)Oc2c(NC(=O)Nc3ccc4c(c3)OCO4)cccc2C1=O	20%	-2	.	i	.
CCOc1ccc(NC(=O)CN(C)C(=O)c2ccccc2CCc2ccccc2)cc1OCC	7.3µM*	10	-3	i	-16
COc1ccc(/C=C2\CCC/C(=C\c3ccc(OC)c(OC)c3OC)C2=O)c(OC)c1OC	23µM*	15	7	i	-1
c1ccc(Cn2ccc3ccc(-c4ccc5ccn(Cc6cccc(-c7ccsc7)c6)c5c4)cc32)cc1	.	.	.	i	.
O=C(CSc1nnc2[nH]c(=O)cc(-c3ccccc3)n12)Nc1ccc(OC(F)(F)F)cc1	.	.	.	i	.
C=CCN(c1ccc(C(=O)Nc2ccc3c(c2)OCO3)cc1)S(C)(=O)=O	13µM*	4	28	i	-17
COCCCNC(=S)N1CCCN(c2nc3cc(C)c(C)cc3cc2C#N)CC1	?	-7	24	i	-10
O=C(Nc1ccc(S(=O)(=O)N2CCCCC2)cc1)c1ccc(CN2CCOCC2)cc1	7.3µM*	22	?	?	11
CC(=O)N1CCN(Cc2nc3cc(NC(=O)c4ccc(Cl)cc4)ccc3n2C)CC1	21µM*	-18	-5	i	-4
CCN(CCCNC(=O)c1cc2cc3cc(C)ccc3nc2s1)c1cccc(C)c1	.	.	.	32µM*	.
COc1ccc(CN2CCN(C(=O)c3ccc(CNS(=O)(=O)c4ccc(C)cc4)cc3)CC2)c(OC)c1OC	9.2µM*	-15	0	i	3
CCCCCCCCN1C(=O)[C@H](CC(=O)N2CCOCC2)C[C@@]2(C(=O)OCC)CCCC=C12	.	.	.	11µM*	.
COc1ccccc1CN1CCN(C(=O)c2cccc3ccccc23)CC1	.	-10	.	i	.
CCC(=O)NC(c1ccc(C)cc1)c1cc(Cl)c2cccnc2c1O (stereo not drawn)	3.7µM*	-18	.	i	.
CCc1cccc(OCC(=O)Nc2ccc(C)c(S(=O)(=O)N3CCCCCC3)c2)c1	0%	2	?	i	-6
FC(F)(F)COc1nc(N2CCOCC2)nc(N(c2ccccc2)c2ccccc2)n1	?	5	28	?	-1
Cc1ccc(C)c(NC(=O)Cn2c(=O)nc(-c3ccccc3)c3ccccc32)c1	.	.	.	i	.
CCOc1ccccc1-n1nnnc1SCC(=O)NC(=O)NCc1ccco1	26µM*	-11	1	i	3
COc1ccc(C(C(=O)NCc2ccccc2)N(Cc2ccco2)C(=O)c2snc(C(N)=O)c2N)cc1 (stereo not drawn)	21µM*	-13	6	?	5
COc1ccc(Cl)cc1Nc1cc(C)nc2ccccc12	.	-10	.	i	.
CCN(CC)S(=O)(=O)c1cc(NC(=O)c2cc(-c3ccccn3)nc3ccccc23)ccc1C	8.2µM*	-23	-1	?	-1
CCCCn1c(SCC(=O)N2c3ccccc3CCc3ccccc32)nc2c1c(=O)n(C)c(=O)n2C	21µM*	-5	-2	i	-31
CCNC(=O)C1CCCN(C(=O)c2cccc(OC(F)(F)F)c2)CC1 (stereo not drawn)	.	.	.	i	.
SMILES	ELG1 repair inh	Giardia kill	TRPV1 ag	FUS yeast rescue	TRPV1 potentiator
O=C(CSc1ncc2c(n1)-c1ccccc1N(Cc1ccc(F)cc1)S2(=O)=O)NCc1ccccc1	.	.	.	i	.
COc1ccc2oc(C(=O)OCC(=O)Nc3ccc(C)c(S(=O)(=O)N4CCOCC4)c3)c(C)c2c1	.	.	.	i	.
COC(=O)c1ccc(NC(=O)CCn2cccn2)cc1	.	.	.	i	.
COCCCn1c(C(=O)NCCN2CCOCC2)cc2c(=O)n3cccc(C)c3nc21	-16%	-3	1	i	-8
COc1ccc(C(=O)N2CCN(Cc3cc(=O)n4nc(-c5ccccc5C)sc4n3)CC2)cc1OC	.	.	.	i	.
COc1cccc(C(=O)N(Cc2nc(-c3ccc(Cl)cc3)no2)C(C)C)c1OC	.	.	.	i	.
CC1CN(S(=O)(=O)c2ccc(C(=O)Nc3nnc(-c4ccccn4)o3)cc2)CC(C)O1 (stereo not drawn)	-8%	3	-7	i	22
CCOC(=O)C1CCCN(c2cc(C)nc3cc(-c4ccc(Cl)cc4)nn23)C1 (stereo not drawn)	26µM*	11	9	i	4
Cc1cc(C)c(O)c(NC(=S)NC(=O)Cc2ccccc2)c1	-12%	-17	81*	i	5
CCC(C)NC(=O)c1sc2nc3n(c(=O)c2c1C)CCC3 (stereo not drawn)	.	.	.	i	.
COc1cccc(-c2noc(C3CC(=O)N(c4ccc(F)cc4)C3)n2)c1OC (stereo not drawn)	.	.	.	i	.
N#CC(C#N)=C1C=C2C=C(N3CCCCCC3)CCC2CC1 (stereo not drawn)	?	8	93*	i	-6
O=C(CN1Cc2ccccc2C1=O)Nc1cc(F)ccc1F	.	.	.	i	.
Cn1ncc2c(Nc3cccc(Cl)c3)nc(Nc3cccc(Cl)c3)nc21	?	-2	3	?	28
Cc1ccc(C(=O)N2CCN(c3ccc(NC(=O)c4cccs4)cc3)CC2)cc1	9.2µM*	-10	4	.	-3
Cc1ccc(CCNC(=O)C2CCCN(S(=O)(=O)c3c(C)noc3/C=C/N(C)C)C2)cc1 (stereo not drawn)	-4%	-16	0	20µM*	7
COc1ccc(CN2C(=O)c3ccnn3CC2(C)c2nnnn2-c2c(C)cccc2C)cc1 (stereo not drawn)	.	.	.	i	.
N#C/C(=C\c1ccc(-c2cccc([N+](=O)[O-])c2)o1)c1nnc(N2CCOCC2)n1-c1ccccc1	5.8µM*	.	-2	.	2
COc1ccc(NC(C)C(=O)N/N=C/c2ccc([N+](=O)[O-])s2)cc1 (stereo not drawn)	18µM*	-89*	4	i	-2
COc1ccccc1N(C)S(=O)(=O)c1ccc(C(=O)Nc2cc(OC)c(OC)c(OC)c2)cc1	.	-9	.	i	.
Cc1cccc(C)c1OCc1nc2ccccc2c(=O)n1/N=C/c1c[nH]c2ccccc12	8.2µM*	5	4	i	-3
COc1ccc(OCc2nc3ccccc3n2C(C)c2ccccc2)cc1 (stereo not drawn)	.	.	.	i	.
O=C(Nc1ccc(Cl)cc1)Nc1nnc(CSCc2ccccc2Cl)s1	10µM*	-22	1	i	1
COc1ccc(-c2oc3ccc(N4CCOCC4)cc3c2/C=C/c2ccc(OC)c(OC)c2)cc1	-3%	25	1	13µM*	5

Source: PubChem
